Screens: PubChem, National Center for Advancing Translational Sciences (NCATS)
GAA spleen mod = qHTS Assay for Inhibitors and Activators of Human alpha-Glucosidase From Spleen Homogenate | Lysosomal alpha-glucosidase (Homo sapiens), P10253 | human spleen homogenate, 4-MU-alpha-glucoside fluorescence | Potency, µM (series often up to 79.9 µM), inactives show at the highest dose activity change, negative = inhibition, usual class: inhibitors | 0.006% of 240,000 active;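 note: potency is the fitted concentration of half-maximal effect; 0% = enzyme with vehicle and -100% = no enzyme basal signal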
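Compounds were titrated against alpha-glucosidase in spleen homogenate at pH 5.0, with 1 mM 4-methylumbelliferyl substrate for 40 min at 37 C. Reactions were quenched with pH 10 NaOH/glycine and fluorescence measured.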
GLA inh pH 4.5 = qHTS Assay for Inhibitors of Human alpha-Galactosidase at pH 4.5 | Alpha-galactosidase A (Homo sapiens), P06280 | purified enzyme, 4-MU-alpha-Gal fluorescence, pH 4.5 | activity change, negative = inhibition, % at 105 µM | 230,000 tested, under 10 active | AID 1467, 2008;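 note: 0% = full activity with enzyme and -100% = basal without enzyme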
Target sequence (P06280 whole entry, looked up): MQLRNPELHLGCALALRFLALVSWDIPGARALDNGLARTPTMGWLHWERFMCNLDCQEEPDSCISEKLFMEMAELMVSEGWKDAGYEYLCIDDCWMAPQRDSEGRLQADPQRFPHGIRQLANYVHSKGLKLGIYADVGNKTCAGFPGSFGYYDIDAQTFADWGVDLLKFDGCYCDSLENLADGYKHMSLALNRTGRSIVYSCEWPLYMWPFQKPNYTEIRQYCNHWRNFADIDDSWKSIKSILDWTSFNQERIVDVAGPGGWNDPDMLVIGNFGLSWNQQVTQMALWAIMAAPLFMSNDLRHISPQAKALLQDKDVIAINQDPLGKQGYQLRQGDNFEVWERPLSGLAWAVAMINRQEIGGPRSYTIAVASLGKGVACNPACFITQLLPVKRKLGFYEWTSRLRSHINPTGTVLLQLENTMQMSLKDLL
GAA inhib = qHTS Assay for Inhibitors of Human alpha-Glucosidase as a Potential Chaperone Treatment of Pompe Disease; Lysosomal alpha-glucosidase (Homo sapiens), P10253; purified human GAA, 4-MU-alpha-glucoside fluorescence; Potency, µM (highest dose often 76.9 µM), without a hit: at the highest dose activity change, negative = inhibition, actives largely listed as inhibitors; 0.005% of 200,000 active; AID 1466, 2008;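 note: potency is the fitted concentration of half-maximal effect; plate controls were uninhibited enzyme wells for no effect and no-enzyme background for full effect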
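Human alpha-glucosidase, 4 nM, pre-mixed with test compounds before 400 uM 4-methylumbelliferyl substrate; 20 min room temperature at pH 5.0. Fluorescence read after pH 10 stop; AC50 values from Hill-equation fits.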
N370S GC mod = qHTS Assay for Inhibitors and Activators of N370S glucocerebrosidase as a Potential Chaperone Treatment of Gaucher Disease | Potency, µM (doses to about 59.4 µM), for the others: top-dose activity change, negative = inhibition, usual class: inhibitors | N370S GC spleen homogenate, 4MU-glucoside fluorescence | 0.092% of 330,000 active | Lysosomal acid glucosylceramidase (Homo sapiens), P04062;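 note: potency is the fitted concentration of half-maximal effect; 0% = full enzyme activity and -100% = no enzyme basal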
GLA spleen mod = qHTS Assay for Inhibitors and Activators of Human alpha-Galactosidase From Spleen Homogenate | Alpha-galactosidase A (Homo sapiens), P06280 | human spleen homogenate, 4MU-alpha-Gal fluorescence, 40 min | Potency, µM (titrated, usually from 80 µM), inactives show at the highest dose activity change, negative = inhibition, actives largely listed as inhibitors | 0.008% of 240,000 active;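 note: potency is the fitted concentration of half-maximal effect; 0% = enzyme with vehicle and -100% = no enzyme basal signal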
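Human spleen homogenate (1 ug) as enzyme source, 4-methylumbelliferyl-alpha-D-galactopyranoside 1 mM final, citrate/phosphate pH 5.0 with 0.01% Tween-20. Compounds 40 min at 37C, NaOH/glycine stop; fluorescence Ex 365/Em 440, Hill-fit AC50.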
GAA glycogen = qHTS Assay for Inhibitors and Activators of Human alpha-Glucosidase Cleavage of Glycogen; Lysosomal alpha-glucosidase (Homo sapiens), P10253; 0.38% of 300,000 active; AID 2100, 2009; Potency, µM (series often up to 76.4 µM), inactives show at the top dose activity change, negative = inhibition, actives largely listed as inhibitors; recombinant GAA, glycogen substrate, Amplex Red glucose oxidase fluorescence;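 note: potency is the fitted concentration of half-maximal effect; 0% = full enzyme reaction and -100% = no-enzyme basal signal; the screen sought inhibitors and activators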
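Recombinant human enzyme (4 nM); glycogen substrate; 37 C, 40 min, pH 5.0. Readout: coupled glucose oxidase/Amplex Red fluorescence.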
An asterisk follows results filed as active; ? = inconclusive; nt = no result shown; ! = not active in a repeat; [ ] = dose if it differs, or a comment. The list is not random: actives were taken first. Their share in the collection is about 0.41%. Calls come from the whole dose curve; as a rule, active = well fitted curve in the direction sought with a large enough effect; inconclusive = small, poorly fitted or top-dose-only effect, or another doubt; inactive = no such curve, though single readings can be large; an effect the other way counts as inactive or inconclusive.

SMILES	GAA spleen mod	GLA inh pH 4.5	GAA inhib	N370S GC mod	GLA spleen mod	GAA glycogen
NNc1nc(-c2ccccc2)cc(-c2ccccc2O)n1	-5.8%	1.0	1.8%	4.1%	-7.6%	11.2µM*
O=C(CCCC[C@@H]1SC[C@H]2NC(=O)N[C@H]12)Nc1ccc(C(=O)O)cc1	-2.4%	nt	nt	-6.4%	-0.4%	nt
CSc1ccc2c(c1)C(N1CCN(C)CC1)Cc1ccccc1S2 (configuration not stated)	5.0%	-5.1	nt	17.8µM*!	16.7%	7.1%
CCC1(c2ccccc2)NC(=O)NC1=O (configuration not stated)	2.1%	nt	nt	4.5%	12.6%	nt
N#C/C(=C/c1ccc(F)cc1)C(N)=S	-5.0%	-6.4	?	15.9%	-2.8%	35.5µM*
CS(=O)(=O)c1ccc2c(c1)sc1nc(=O)c(/C=C3/C=CC(=O)C(O)=C3)c(N)n12	-11.8%	-21.3	?	-14.4%	-5.7%	8.91µM*
COc1cccc(C2=Nn3c(nnc3-c3cc(OC)cc(OC)c3)SC2)c1	7.4%	nt	nt	11.8%	11.4%	nt
Nc1ccc(Nc2ccccc2)c(S(=O)(=O)O)c1	-15.4%	4.8	-2.8%	5.0%	-15.7%	14.1µM*
CSCC[C@H](NC(=O)[C@H](CO)NC(=O)[C@H](Cc1ccc(O)cc1)NC(=O)[C@@H](N)CO)C(=O)N[C@@H](CCC(=O)O)C(=O)N[C@@H](Cc1cnc[nH]1)C(=O)N[C@@H](Cc1ccccc1)C(=O)N[C@@H](CCCNC(=N)N)C(=O)N[C@@H](Cc1c[nH]c2ccccc12)C(=O)NCC(=O)N[C@@H](CCCCN)C(=O)N1CCC[C@H]1C(=O)N[C@H](C(=O)NCC(=O)N[C@@H](CCCCN)C(=O)N[C@@H](CCCCN)C(=O)N[C@@H](CCCNC(=N)N)C(=O)N[C@@H](CCCNC(=N)N)C(=O)N1CCC[C@H]1C(=O)N[C@H](C(=O)N[C@@H](CCCCN)C(=O)N[C@H](C(=O)N[C@@H](Cc1ccc(O)cc1)C(=O)N1CCC[C@H]1C(=O)O)C(C)C)C(C)C)C(C)C	0.3%	nt	nt	-5.7%	2.3%	nt
Cc1ccc(NS(=O)(=O)c2ccc(C(=O)N3CCOCC3)cc2)cc1	nt	nt	nt	0.5%	nt	nt
FC(F)(F)c1ccccc1-c1nccc(NCc2cccs2)n1	6.7%	nt	nt	3.16µM*	-3.8%	nt
Clc1ccc(-c2nc3ncccn3c2Nc2ccc3c(c2)OCCO3)cc1	2.4%	4.9	-2.6%	8.4%	-17.7%	?
C[C@H](CCC(=O)NCC(=O)O)C1CC[C@H]2[C@H]3C(C[C@H](O)[C@]12C)[C@@]1(C)CC[C@@H](O)C[C@H]1C[C@H]3O (some centres not stated)	12.9%	nt	nt	-0.2%	1.9%	nt
Cc1ccc(Nc2cc(C)nc(-c3ccccc3)n2)cc1	nt	nt	nt	3.16µM*	nt	-14.4%
Cc1ccc(-c2nnc3c4ccccc4c(C)nn23)cc1S(=O)(=O)N1CCN(CCO)CC1	-10.0%	6.5	-3.7%	15.8µM*	3.1%	4.1%
Cc1oc2c(O)c(O)ccc2c(=O)c1-c1cnn(-c2ccccc2)c1	-12.6%	1.7	-14.5%	7.4%	10.3%	5.62µM*
O=C1CC[C@@H](C(=O)N[C@@H](Cc2cnc[nH]2)C(=O)N[C@@H](Cc2c[nH]c3ccccc23)C(=O)N[C@@H](CO)C(=O)N[C@@H](Cc2ccc(O)cc2)C(=O)O)N1	-1.2%	nt	nt	0.4%	-8.9%	nt
Cc1ccc(Nc2cc(C)nc(-c3ccccc3O)n2)cc1	0.5%	0.6	-10.9%	?	1.3%	-10.5%
C=C(C(=O)C(C)(C)O)C(O)c1ccc([N+](=O)[O-])cc1 (configuration not stated)	-9.1%	-5.9	nt	-4.5%	1.6%	nt
O=c1c(-c2ccc(O)cc2)coc2cc(O[C@@H]3O[C@H](CO)[C@@H](O)[C@H](O)[C@H]3O)cc(O)c12	-0.4%	nt	nt	-3.0%	-3.2%	nt
CCc1ccc2nc3n[nH]c(N)c3cc2c1	-3.1%	7.0	1.5%	-0.5%	-8.3%	17.8µM*
COc1ccc(OC)c(C2=Nn3c(nnc3-c3cccc(OC)c3OC)SC2)c1	8.5%	nt	nt	-15.8%	-2.5%	nt
